# Measurements published in PubChem BioAssay (EPA / NIEHS).
# Results filed as inconclusive are left out. Active and inactive are the calls of the source. The calls were made as follows, unless noted: active = hit-call score of the fitted dose curve at least 0.9, where 1 is the maximum; inactive = score below 0.9.
# Legend:
# [1] = molecular target: Oxysterols receptor LXR-beta (Homo sapiens) (UniProt P55055); assay: ATG_LXRb_TRANS: Attagene TRANS-FACTORIAL HepG2 Assay for human Liver X Receptor beta (LXRb) (AID 2282981; active = hit-call score of the fitted dose curve at least 0.9, where 1 is the maximum); conditions: HepG2 Attagene TRANS GAL4-LXRb reporter, mRNA
# Chain of Oxysterols receptor LXR-beta (Homo sapiens) (P55055 whole entry, looked up, the tested form may be a part): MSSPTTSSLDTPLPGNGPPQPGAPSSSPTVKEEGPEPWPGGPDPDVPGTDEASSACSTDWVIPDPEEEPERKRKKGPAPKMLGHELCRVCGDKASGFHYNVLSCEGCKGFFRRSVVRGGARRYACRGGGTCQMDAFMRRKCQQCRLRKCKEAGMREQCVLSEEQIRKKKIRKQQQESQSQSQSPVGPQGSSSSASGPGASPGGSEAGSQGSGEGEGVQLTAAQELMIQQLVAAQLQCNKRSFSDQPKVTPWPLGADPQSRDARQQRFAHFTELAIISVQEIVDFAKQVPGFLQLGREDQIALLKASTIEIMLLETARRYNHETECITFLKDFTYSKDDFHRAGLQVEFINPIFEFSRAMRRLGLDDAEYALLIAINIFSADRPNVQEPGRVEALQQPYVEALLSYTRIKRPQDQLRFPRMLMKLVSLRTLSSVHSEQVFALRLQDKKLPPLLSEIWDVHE
# In short: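 After 24 h of chemical treatment, transfected HepG2 cells yield total RNA; reporter cDNA is PCR-amplified, FAM-labelled, HpaI-cut and run on capillary electrophoresis. Signal reflects chimeric LXRb-Gal4 activity on GAL4-UAS reporters.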
# [2] = ATG_M_32_TRANS: Attagene TRANS-FACTORIAL HepG2 Assay for M32 Transcription Factor (Internal Marker) (AID 2282984; active = hit-call score of the fitted dose curve at least 0.9, where 1 is the maximum;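 also: transcript level of a background control reporter unit measured by RT-PCR and capillary electrophoresis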); conditions: HepG2 Attagene TRANS M32 internal marker reporter
# In short: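 Cell-based TRANS-format assay in HepG2: exogenous chimeric GAL4 reporter units transiently expressed, compounds applied 24 h. Reporter mRNA detected by RT-PCR plus capillary electrophoresis; this readout is an internal background marker.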
# [3] = molecular target: Nuclear receptor subfamily 4 group A member 2 (Homo sapiens) (UniProt P43354); assay: ATG_NURR1_TRANS: Attagene TRANS-FACTORIAL HepG2 Assay for human Nuclear Receptor Related Protein 1 (NURR1) (AID 2282985; active = hit-call score of the fitted dose curve at least 0.9, where 1 is the maximum); conditions: HepG2 Attagene TRANS reporter, mRNA readout
# Chain of Nuclear receptor subfamily 4 group A member 2 (Homo sapiens) (P43354 whole entry, looked up, the tested form may be a part): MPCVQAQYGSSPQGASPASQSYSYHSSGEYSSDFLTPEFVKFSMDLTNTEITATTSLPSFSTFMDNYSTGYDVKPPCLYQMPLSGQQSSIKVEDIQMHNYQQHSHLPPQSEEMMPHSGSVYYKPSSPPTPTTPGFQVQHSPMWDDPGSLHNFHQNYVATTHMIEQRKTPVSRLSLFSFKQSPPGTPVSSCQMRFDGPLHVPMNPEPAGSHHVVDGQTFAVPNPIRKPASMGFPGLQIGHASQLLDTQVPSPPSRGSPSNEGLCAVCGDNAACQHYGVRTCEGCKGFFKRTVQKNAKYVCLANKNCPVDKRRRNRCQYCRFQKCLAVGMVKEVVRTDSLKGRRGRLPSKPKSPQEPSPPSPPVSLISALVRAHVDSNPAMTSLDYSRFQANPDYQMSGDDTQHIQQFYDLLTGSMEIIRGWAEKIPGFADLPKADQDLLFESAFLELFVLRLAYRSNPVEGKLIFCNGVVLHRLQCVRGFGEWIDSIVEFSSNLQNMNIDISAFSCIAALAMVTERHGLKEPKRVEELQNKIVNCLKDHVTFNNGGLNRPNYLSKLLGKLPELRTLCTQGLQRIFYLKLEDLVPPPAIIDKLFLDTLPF
# In short: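 Measures transcriptional activation by an exogenous NR-Gal4 chimera in transfected HepG2 liver cells. After 24 h, reporter RNA is reverse-transcribed, amplified and resolved by capillary electrophoresis; DMSO defines baseline.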
# [4] = molecular target: Nuclear respiratory factor 1 (Homo sapiens) (UniProt Q16656); assay: ATG_NRF1_CIS: Attagene CIS-FACTORIAL HepG2 Assay for human Nuclear Respiratory Factor 1 (NRF1) Orphan Gene (AID 2282987); conditions: HepG2 NRF1 cis-element reporter, Attagene multiplex; actives raise or lower the signal
# Chain of Nuclear respiratory factor 1 (Homo sapiens) (Q16656 whole entry, looked up): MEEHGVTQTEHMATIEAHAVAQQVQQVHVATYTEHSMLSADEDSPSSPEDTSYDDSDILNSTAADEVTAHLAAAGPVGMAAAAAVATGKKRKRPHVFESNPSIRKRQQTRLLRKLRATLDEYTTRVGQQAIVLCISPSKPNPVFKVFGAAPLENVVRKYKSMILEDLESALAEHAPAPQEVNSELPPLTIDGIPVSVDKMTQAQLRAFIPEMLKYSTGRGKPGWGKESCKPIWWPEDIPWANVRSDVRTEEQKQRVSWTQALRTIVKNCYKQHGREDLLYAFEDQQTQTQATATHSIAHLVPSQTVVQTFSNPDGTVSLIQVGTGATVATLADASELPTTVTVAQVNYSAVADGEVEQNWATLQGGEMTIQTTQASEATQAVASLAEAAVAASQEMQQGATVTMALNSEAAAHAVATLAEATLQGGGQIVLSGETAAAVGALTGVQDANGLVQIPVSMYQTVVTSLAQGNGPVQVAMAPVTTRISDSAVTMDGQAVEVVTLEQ
# In short: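 Human hepatoma HepG2 cells carrying transfected promoter-regulated reporter units were incubated with test chemicals for 24 h. Reporter transcripts were measured by RT-PCR plus capillary electrophoresis, and endpoints derived by bidirectional fitting with DMSO as baseline.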
# [5] = ATG_NFI_CIS: Attagene CIS-FACTORIAL HepG2 Assay for human Nuclear Factor I (NFI) (AID 2282989); conditions: HepG2 cis-regulatory reporter, NFI response element transcription; actives raise or lower the signal
# In short: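 Transfected HepG2 liver cells, exposed 24 h, supplied total RNA for oligo(dT) reverse transcription and reporter-specific PCR. Labelled, HpaI-cut fragments were sized by capillary electrophoresis; DMSO set the baseline for bidirectional fitting.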
# [6] = molecular target: Myc proto-oncogene protein (Homo sapiens) (UniProt P01106); assay: ATG_Myc_CIS: Attagene CIS-FACTORIAL HepG2 Assay for human Myelocytomatosis (Myc) Proto-Oncogene Transcription Factor (AID 2282990); conditions: HepG2, Attagene cis-reporter transcription factor activity; actives raise or lower the signal
# Chain of Myc proto-oncogene protein (Homo sapiens) (P01106 whole entry, looked up): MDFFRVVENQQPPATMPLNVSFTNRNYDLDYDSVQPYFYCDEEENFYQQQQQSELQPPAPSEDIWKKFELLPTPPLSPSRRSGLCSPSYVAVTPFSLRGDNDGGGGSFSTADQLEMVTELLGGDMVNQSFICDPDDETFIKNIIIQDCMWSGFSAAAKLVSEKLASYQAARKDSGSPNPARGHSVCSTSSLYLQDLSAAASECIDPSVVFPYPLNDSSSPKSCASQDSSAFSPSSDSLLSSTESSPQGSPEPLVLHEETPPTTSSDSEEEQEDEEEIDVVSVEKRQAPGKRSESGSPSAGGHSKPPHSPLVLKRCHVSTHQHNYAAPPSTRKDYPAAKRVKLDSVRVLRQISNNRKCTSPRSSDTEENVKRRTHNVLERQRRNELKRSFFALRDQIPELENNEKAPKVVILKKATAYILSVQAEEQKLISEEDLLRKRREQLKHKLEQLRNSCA
# In short: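 HepG2, transient MRTU transfection (cis promoters, endogenous TFs); 24 h dosing; TriZol RNA → oligo(dT) RT → PCR → 6-FAM primer extension → HpaI cut → CE. Bidirectional fit vs DMSO.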
# [7] = molecular target: Hepatocyte nuclear factor 4-alpha (Homo sapiens) (UniProt P41235); assay: ATG_HNF4a_TRANS: Attagene TRANS-FACTORIAL HepG2 Assay for human Hepatocyte Nuclear Factor 4 alpha (HNF4a) (AID 2282982; active = hit-call score of the fitted dose curve at least 0.9, where 1 is the maximum); conditions: HepG2 HNF4a transactivation reporter, mRNA readout
# Chain of Hepatocyte nuclear factor 4-alpha (Homo sapiens) (P41235 whole entry, looked up): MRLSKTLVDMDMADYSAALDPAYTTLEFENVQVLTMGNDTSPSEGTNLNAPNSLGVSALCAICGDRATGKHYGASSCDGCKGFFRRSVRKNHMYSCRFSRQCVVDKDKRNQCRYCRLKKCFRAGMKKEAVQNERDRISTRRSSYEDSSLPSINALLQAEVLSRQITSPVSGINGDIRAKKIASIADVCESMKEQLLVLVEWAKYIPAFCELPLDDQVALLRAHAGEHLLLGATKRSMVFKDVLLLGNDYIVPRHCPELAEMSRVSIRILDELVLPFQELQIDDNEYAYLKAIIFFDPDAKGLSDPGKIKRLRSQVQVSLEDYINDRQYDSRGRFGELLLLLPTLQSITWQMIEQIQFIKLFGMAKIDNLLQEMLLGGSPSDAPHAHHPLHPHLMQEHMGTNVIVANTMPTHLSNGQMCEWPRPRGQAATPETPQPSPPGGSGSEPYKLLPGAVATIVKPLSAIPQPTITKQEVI
# In short: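 Multiplexed reporter assay: transfected HepG2, 24 h exposure, total RNA → oligo(dT) RT → PCR → 6-FAM extension → HpaI digest → CE fluorescence. DMSO = negative control.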
# [8] = ATG_M_06_TRANS: Attagene TRANS-FACTORIAL HepG2 Assay for M06 Transcription Factor (Internal Marker) (AID 2282983; active = hit-call score of the fitted dose curve at least 0.9, where 1 is the maximum;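 also: reporter transcript level by RT-PCR then capillary electrophoresis fluorescence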); conditions: HepG2 Attagene TRANS M06 internal marker reporter
# In short: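 Background-control reporter readout: after 24 h chemical exposure of transiently transfected HepG2 (GAL4-UAS reporter units), mRNA quantified by RT-PCR with fluorescent labeling and capillary electrophoresis. Gain-of-signal fitting against DMSO baseline.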
# [9] = molecular target: Transcriptional activator Myb (Homo sapiens) (UniProt P10242); assay: ATG_Myb_CIS: Attagene CIS-FACTORIAL HepG2 Assay for human Myeloblastosis (Myb) Proto-Oncogene Transcription Factor (AID 2282986); conditions: HepG2 Attagene CIS-FACTORIAL Myb reporter transcription; actives raise or lower the signal
# Chain of Transcriptional activator Myb (Homo sapiens) (P10242 whole entry, looked up): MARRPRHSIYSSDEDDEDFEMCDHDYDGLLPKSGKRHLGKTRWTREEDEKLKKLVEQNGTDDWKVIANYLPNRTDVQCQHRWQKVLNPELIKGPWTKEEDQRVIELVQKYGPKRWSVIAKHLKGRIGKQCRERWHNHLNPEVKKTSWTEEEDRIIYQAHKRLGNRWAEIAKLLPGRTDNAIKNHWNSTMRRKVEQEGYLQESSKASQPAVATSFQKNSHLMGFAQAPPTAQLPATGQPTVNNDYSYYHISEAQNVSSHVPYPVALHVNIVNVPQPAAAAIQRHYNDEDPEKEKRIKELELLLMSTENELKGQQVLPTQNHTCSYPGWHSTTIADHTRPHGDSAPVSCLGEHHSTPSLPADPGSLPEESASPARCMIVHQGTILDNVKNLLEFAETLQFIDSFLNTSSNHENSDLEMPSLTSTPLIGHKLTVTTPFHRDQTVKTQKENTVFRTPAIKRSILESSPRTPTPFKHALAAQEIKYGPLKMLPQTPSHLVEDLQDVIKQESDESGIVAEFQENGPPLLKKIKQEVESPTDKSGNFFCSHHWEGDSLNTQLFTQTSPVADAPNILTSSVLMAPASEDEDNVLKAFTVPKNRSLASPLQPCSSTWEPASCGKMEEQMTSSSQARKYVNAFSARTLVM
# In short: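 Endogenous transcription factor activity at a Myb-responsive cis element is reported in human liver HepG2 cells after 24 h chemical treatment. Reporter mRNA is detected by RT-PCR and capillary electrophoresis fluorescence, with DMSO as baseline.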
# [10] = molecular target: Oxysterols receptor LXR-alpha (Homo sapiens) (UniProt Q13133); assay: ATG_LXRa_TRANS: Attagene TRANS-FACTORIAL HepG2 Assay for human Liver X Receptor alpha (LXRa) (AID 2282980; active = hit-call score of the fitted dose curve at least 0.9, where 1 is the maximum); conditions: HepG2 Attagene TRANS reporter, LXRa transactivation
# Chain of Oxysterols receptor LXR-alpha (Homo sapiens) (Q13133 whole entry, looked up, the tested form may be a part): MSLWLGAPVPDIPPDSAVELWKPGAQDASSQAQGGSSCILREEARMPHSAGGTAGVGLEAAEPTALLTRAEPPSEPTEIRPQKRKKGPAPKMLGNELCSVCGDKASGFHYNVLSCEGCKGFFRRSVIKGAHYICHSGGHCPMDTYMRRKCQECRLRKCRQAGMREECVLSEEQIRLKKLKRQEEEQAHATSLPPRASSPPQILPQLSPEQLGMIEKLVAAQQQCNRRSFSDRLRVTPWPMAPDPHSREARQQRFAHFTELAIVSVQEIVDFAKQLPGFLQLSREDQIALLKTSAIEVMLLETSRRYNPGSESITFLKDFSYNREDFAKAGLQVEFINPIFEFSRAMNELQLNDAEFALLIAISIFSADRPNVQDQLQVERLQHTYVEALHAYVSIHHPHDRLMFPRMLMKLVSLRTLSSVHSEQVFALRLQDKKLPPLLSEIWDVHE
# In short: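 Chemical-induced reporter mRNA measured by RT-PCR with fluorescent labelling and capillary electrophoresis after 24 h dosing of transiently transfected HepG2 cells expressing exogenous NR-Gal4 chimeras; increases scored against DMSO baseline.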
SMILES,outcome [1],outcome [2],outcome [3],outcome [4],outcome [5],outcome [6],outcome [7],outcome [8],AC50 [5],outcome [9],AC50 [6],outcome [10],AC50 [9]
CC(C)(O)c1coc(S(=O)(=O)NC(=O)Nc2c3c(cc4c2CCC4)CCC3)c1,inactive,inactive,inactive,inactive,inactive,inactive,,,,,,,
CC(=O)OC[C@H]1O[C@@](COC(C)=O)(O[C@H]2O[C@H](COC(C)=O)[C@@H](OC(C)=O)[C@H](OC(C)=O)[C@H]2OC(C)=O)[C@@H](OC(C)=O)[C@@H]1OC(C)=O,inactive,inactive,,inactive,inactive,inactive,inactive,inactive,,,,,
O=c1[nH]c2ccc(S(=O)CCN3CCC(Cc4ccc(F)cc4)CC3)cc2o1 (configuration not stated),inactive,,inactive,inactive,,inactive,,inactive,100 µM (active),,,,
CC[C@H]1OC(=O)[C@H](C)[C@@H](O[C@H]2C[C@@](C)(OC)[C@@H](O)[C@H](C)O2)[C@H](C)[C@@H](O[C@@H]2O[C@H](C)C[C@H](N(C)C)[C@H]2O)[C@](C)(O)C[C@@H](C)C(=O)[C@H](C)[C@@H](O)[C@]1(C)O,inactive,inactive,,inactive,inactive,inactive,,inactive,,,,,
CC(C)=CCC/C(C)=C\CO,inactive,inactive,inactive,inactive,inactive,inactive,,inactive,,inactive,,,
Oc1ccc2c(c1)-c1ccccc1C2,,inactive,,inactive,,,inactive,inactive,37.9 µM (active),inactive,63.1 µM (active),,
O=C(NS(=O)(=O)/C=C/c1ccccc1)c1ccc(F)cc1Cl,,inactive,inactive,inactive,inactive,inactive,,,,,,inactive,
O=C(CCCCCCCCc1cccnc1)N1CCC(C=C(c2ccccc2)c2ccccc2)CC1,,inactive,inactive,inactive,inactive,,,inactive,,,8.5 µM (active),inactive,60.2 µM (active)
COC(=O)CC(=O)OC,,,inactive,inactive,inactive,inactive,inactive,inactive,,,,,
O=C(O)CC(O)C(=O)O (configuration not stated),,,,inactive,inactive,inactive,,inactive,,inactive,,,
CNS(=O)(=O)c1cc(C(=O)N2CCC(CCN3C4CCC3CC(n3c(C)nc5ccccc53)C4)(c3cccc(F)c3)CC2)c(Cl)cc1F (configuration not stated),,inactive,inactive,inactive,inactive,inactive,,inactive,,inactive,,,
